Assay outcomes (PubChem)
PolyA inh = blocks polyadenylation in yeast reporter cells | activity score, % at 12 µM | 0.02% of 300,000 active | S. cerevisiae SKY197-pL101 polyadenylation reporter, beta-gal luminescence; efflux-impaired pdr1/pdr3 knockout yeast; score 100 = 6 SD above DMSO;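 active = lowest replicate activity score at least 50, where 100 means six control SD above control mean; inconclusive = lowest score under 50 but half or more replicates reach 50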;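 note: yeast exposed to compound for 9 h at 30 °C; higher score means more reporter readthrough which indicates perturbed polyadenylation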
A3G deaminase = APOBEC3G (human) deaminase inhibition | inhibition, % at 20 µM | 0.28% of 330,000 active | AID 493012 | Q9HC16 | recombinant A3G, ssDNA deamination FAM/TAMRA fluorescence;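 active = inhibition of at least 40% at 20 µM, with no more than 30% in the related APOBEC3A deaminase screen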;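 note: plate controls were DMSO wells with A3G for no effect and wells lacking A3G enzyme for full effect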
Target sequence (Q9HC16 whole entry, looked up): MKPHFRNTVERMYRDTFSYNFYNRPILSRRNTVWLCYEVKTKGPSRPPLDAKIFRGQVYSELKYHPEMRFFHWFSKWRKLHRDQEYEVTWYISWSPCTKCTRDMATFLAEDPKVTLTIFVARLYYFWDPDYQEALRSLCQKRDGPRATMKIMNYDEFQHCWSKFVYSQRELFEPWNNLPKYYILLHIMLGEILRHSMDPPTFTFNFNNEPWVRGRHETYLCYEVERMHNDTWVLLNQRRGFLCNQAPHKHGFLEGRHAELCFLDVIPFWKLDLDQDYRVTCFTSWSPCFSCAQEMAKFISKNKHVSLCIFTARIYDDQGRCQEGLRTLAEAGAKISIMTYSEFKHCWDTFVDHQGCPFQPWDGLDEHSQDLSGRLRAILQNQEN
NALP1 inh = blocks the NALP1 inflammasome reconstituted in yeast. S. cerevisiae NALP1/ASC/caspase-1 growth, X-gal OD620, 72 h. inhibition, % at 10 µM. 0.61% of 280,000 active; in the data active = inhibition mostly above about 24%, no sharp cut-off; inactive = mostly below about 32%
A3A deaminase = human APOBEC3A DNA deaminase inhibition. P31941. inhibition, % at 20 µM. AID 493011. 0.41% of 330,000 active. recombinant A3A, FAM/TAMRA ssDNA deamination fluorescence;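 active = at least 40% inhibition at 20 µM here, with at most 30% in a related deaminase screen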;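 note: plate controls were A3A with DMSO for no effect and wells lacking A3A enzyme for full effect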
Target sequence (P31941 whole entry, looked up): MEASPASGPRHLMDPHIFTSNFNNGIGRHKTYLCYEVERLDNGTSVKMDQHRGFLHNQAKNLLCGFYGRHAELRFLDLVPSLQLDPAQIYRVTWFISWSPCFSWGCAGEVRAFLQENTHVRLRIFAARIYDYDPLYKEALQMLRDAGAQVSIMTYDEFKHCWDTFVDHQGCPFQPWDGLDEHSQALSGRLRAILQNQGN
A3A conf = confirmation of human APOBEC3A DNA deaminase inhibitors; recombinant A3A, ssDNA deaminase UDG fluorescence assay; inhibition, % at 20 µM; shares compounds with A3A deaminase; 63% of 1,400 active;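 active = inhibition reaching a set limit, 80% of the first screen's cutoff, at 20 µM in any replicate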;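 note: plate controls were DMSO wells with A3A for no effect and wells lacking A3A enzyme for full effect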
UDG ctr A3A = counter-screen for APOBEC3A inhibitors: UDG. shares compounds with A3A deaminase. UDG counterscreen, FAM/TAMRA uracil oligo fluorescence. inhibition, % at 20 µM. 1,000 tested, under 10 active. AID 504714; call rule not given here
* = called active by the depositor; u = inconclusive; x = not tested or not shown; + = active, no number. Compounds with a hit are over-represented: about 1.2% of the library has one in this group of screens.

SMILES	PolyA inh	A3G deaminase	NALP1 inh	A3A deaminase	A3A conf	UDG ctr A3A
COc1ccccc1Oc1ccc(N2CC(C(=O)OCC(=O)c3ccccc3)CC2=O)cc1 (stereo not given)	-7	-6	4	-1	x	x
COC(=O)CNC(=O)C1CCC(CNS(=O)(=O)c2cccc3nsnc23)CC1 (stereo not given)	7	-8	17	-3	x	x
Fc1ccccc1Sc1ccccc1CNC1=NCCN1	1	-4	42	63*	91*	-1
COc1ccc(C(=O)Nc2ccc3c(c2)C(=O)c2ccccc2C3=O)cc1OC	-4	7	27	66*	12	x
CCOC(=O)CN1C(=O)N[C@@H](c2cccc(C(F)(F)F)c2)C(C(=O)OC)=C1C	18	-7	x	-5	x	x
CC(C)(C)NC(=O)CSc1nc2ccc(NC(=O)CSc3nnc(N)s3)cc2s1	0	-3	23	48*	69*	4
CCCc1cc(C(=O)Cc2ccccn2)c(O)cc1O	-10	-4	7	-2	x	x
COc1ccc(S(=O)(=O)NCc2ccccn2)cc1NC(=O)c1ccccc1C	-8	2	x	-1	x	x
Cc1ccc2c(c1)N(C)/C(=C/c1cccc[n+]1CCO)S2	-16	16	4	48*	83*	2
O=C(CCc1ccccc1)Nc1ncn[nH]1	8	-7	4	94*	7	3
COc1ccc2c(c1)C(C)=CC(C)(C)N2S(=O)(=O)c1ccc(C)cc1	-17	-6	1	-2	x	x
COCc1cc(=O)n2[nH]c(-c3ccsc3-n3c(C)ccc3C)cc2n1	11	53	7	57	x	x
CC(C)(C)OC(=O)N1CC(O)CC1C(=O)OCC(=O)c1ccc(-c2ccccc2)cc1 (stereo not given)	-1	26	-7	83*	71*	-1
CCN1CCN(c2ccc(S(=O)(=O)N3CCCCC3)cc2NC(=O)c2ccc(C)o2)CC1	25	7	x	63*	71*	2
COc1cc(/C=C/c2ccc(O)cc2)cc(OC)c1	-1	-4	8	4	x	x
CC(C)=CCc1c(O)ccc2c1OC(c1ccc(O)c(O)c1)CC2=O (stereo not given)	1	-11	-17	-3	x	x
COc1ccc(NC(=O)CN2C(=O)S/C(=C/c3cccn3-c3ccc(C(=O)O)cc3)C2=O)cc1	x	25	27	63*	57*	x
COC(=O)C1=C(C)N(CC2CC2)C(=NCc2cc(OC)c(OC)c(OC)c2)N[C@H]1c1ccccc1	-20	16	-18	47*	56*	-5
CN(C)CCCNc1c2ccccc2nc2ccccc12	-13	21	16	54*	54*	4
Cn1nc(C(F)(F)F)c(-c2ccc(Br)cc2)c1NC(=O)CSCC(=O)O	-14	-2	x	0	x	x
S=c1[nH]ncn1/N=C/c1ccccc1	4	23	-13	-4	x	x
COCc1cc(C)nc(Sc2nc3c(c(=O)n(C)c(=O)n3C)n2C)c1C#N	-8	13	12	50*	44*	-3
CC(C)Cc1nnc(NC(=O)Nc2ccccc2)s1	-1	-4	24	70*	1	4
COCCN(CCOC)Cc1c(O)ccc2c1O/C(=C\c1ccco1)C2=O	-3	14	24	56*	27*	2
CS(=O)(=O)NCCn1ccc2ccccc21	-3	-1	6	-1	x	x
SMILES	PolyA inh	A3G deaminase	NALP1 inh	A3A deaminase	A3A conf	UDG ctr A3A
CCOc1ccc(N2CC(C(=O)NCc3ccco3)CC2=O)cc1 (stereo not given)	-9	-4	6	0	x	x
O=C(Nc1ccc(Br)cn1)c1coc(=O)c(Br)c1	3	24	x	62*	21*	-5
Cc1nc(-c2ccccc2)nc2n[nH]c(N)c12	10	-4	x	-4	x	x
COc1cc(OC)c(NC(=O)C(=O)CC(=O)c2ccc(C)cc2C)cc1Cl	-1	2	12	6	x	x
CCN(C(=O)CSc1nncs1)c1c(N)n(Cc2ccccc2)c(=O)[nH]c1=O	4	0	9	3	x	x
C=CCn1cccc(C(=O)Nc2ccc(OC)c(Cl)c2)c1=O	4	-9	27	48*	-10	6
CC[n+]1ccc(C)c2cc(P(=O)(c3ccccc3)c3ccccc3)ccc21	13	26	4	63*	+	4
Cc1ccc(OCC(=O)Nc2ccc(S(=O)(=O)N(C)C3CCN(C)CC3)cc2)c(C)c1	-10	16	26	43*	55*	-3
CCN1C(=NCCOC)N[C@@H](c2cccs2)C(C(=O)OC)=C1C	-8	17	24	58*	67*	-5
CC(NC(=S)NCc1ccc(F)cc1)C12CC3CC(CC(C3)C1)C2 (stereo not given)	-8	-7	6	-1	x	x
COc1ccc(C(CC(=O)N2CCCC2)c2c(OC)cc(OC)c3c(-c4ccccc4)cc(=O)oc23)cc1 (stereo not given)	23	28	18	75*	76*	-3
CC(CN(C)Cc1ccccc1)OC(=O)C1COc2ccccc2O1 (stereo not given)	-10	-8	0	-3	x	x
O=C(Cn1c(-c2ccccc2)noc1=O)Nc1ccc(S(=O)(=O)N2CCOCC2)cc1	18	-7	23	-1	x	x
N#CC1(NC(=O)CSc2nnc(-c3ccccc3F)n2N)CCCCC1	0	-10	x	-1	x	x
CC1=NN(c2nc3ccccc3s2)C(O)(C(F)(F)F)C1 (stereo not given)	-9	-2	2	-3	x	x
O=C(C[C@@H]1C/C=C\C[C@H](Cc2ccc(F)cc2)C(=O)OC[C@H]2CCCN2C1=O)NCCO	x	-6	x	-5	x	x
O=C(NCc1ccccc1CN1CCCCC1)c1ccccc1N1CCCC1=O	x	14	x	57*	61*	-3
O=C(COc1ccc(Cl)cc1)OCC(=O)N1CCCC1	-2	-4	10	55*	-1	3
COc1ccc(S(=O)(=O)N2CCCCC2)cc1NC(=O)CCCOc1ccc(C)cc1	x	-6	x	-5	x	x
COc1ccc(N2CCN(c3ccc(S(=O)(=O)N(C(C)C)C(C)C)cn3)CC2)cc1	-5	-11	-3	-4	x	x
O=C(COC(=O)c1cc2c(s1)CCC2)Nc1ccc(F)cc1	-25	23	28	45*	49*	7
C[n+]1ccccc1N1CCN(c2ccccc2Cl)CC1	7	28	14	60*	26	x
CCc1ccc(-c2cc(C)no2)cc1S(=O)(=O)NCCc1ccccc1	-26	-2	1	-1	x	x
Cc1cc(NC(=O)COc2ccccc2C)ccc1NC(=O)c1cccs1	4	-5	7	-3	x	x
CCOC(=O)c1c(NC(=O)C2CCCO2)sc(C(N)=O)c1C (stereo not given)	9	0	32	3	x	x
SMILES	PolyA inh	A3G deaminase	NALP1 inh	A3A deaminase	A3A conf	UDG ctr A3A
CN1CCC(N(C)S(=O)(=O)c2ccc(NC(=O)COc3ccc(Br)cc3Cl)cc2)CC1	16	-6	x	42*	48*	2
CCOc1ccccc1NC(=S)N1CCN(c2ccc(OC)cc2)CC1	5	-4	-6	83*	-9	-3
COc1ccc(Cl)cc1S(=O)(=O)N1CCN=C1C	8	-5	24	-2	x	x
O=C(Nc1ccc(F)cc1)Nc1ccc(Cl)cn1	-8	-8	-2	-2	x	x
S=c1[nH]nc(-c2cc(-c3ccccc3)n[nH]2)n1/N=C/c1ccc(Cl)cc1	9	8	12	-2	x	x
CCOC(=O)NC(=O)CN1C(=O)NC(C)(c2ccccc2)C1=O (stereo not given)	9	-9	10	72*	-7	0
